The results in this text go back to PubChem BioAssay AID488969 (Vanderbilt High Throughput Screening Facility, 2010).

The full ranking holds about 110,000 compounds; the median of “z-score” is about -0.1, and the highest 2% start at about 2. For the sample, the highest values were picked, then their nearest neighbours and some compounds at random. Activity calls are given as the source filed them.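 Rule for the calls: active = z-score in the third read window above 3 or below -3; inactive = the rest.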

In this test the target is Metabotropic glutamate receptor 8 (Rattus norvegicus) (UniProt P70579). Put plainly: mGluR8 Gi/Go-coupled signaling modulation – cell-based, rat, thallium flux, HTS, primary screen (AID 488969). The conditions noted are these: HEK293 rat mGluR8, GIRK (G protein-gated inwardly rectifying potassium channel) thallium flux, FluoZin2; at 10 µM; stronger effect = higher value; submaximal glutamate (EC20) added with thallium.
Sequence of Metabotropic glutamate receptor 8 (Rattus norvegicus) (P70579 whole entry, looked up): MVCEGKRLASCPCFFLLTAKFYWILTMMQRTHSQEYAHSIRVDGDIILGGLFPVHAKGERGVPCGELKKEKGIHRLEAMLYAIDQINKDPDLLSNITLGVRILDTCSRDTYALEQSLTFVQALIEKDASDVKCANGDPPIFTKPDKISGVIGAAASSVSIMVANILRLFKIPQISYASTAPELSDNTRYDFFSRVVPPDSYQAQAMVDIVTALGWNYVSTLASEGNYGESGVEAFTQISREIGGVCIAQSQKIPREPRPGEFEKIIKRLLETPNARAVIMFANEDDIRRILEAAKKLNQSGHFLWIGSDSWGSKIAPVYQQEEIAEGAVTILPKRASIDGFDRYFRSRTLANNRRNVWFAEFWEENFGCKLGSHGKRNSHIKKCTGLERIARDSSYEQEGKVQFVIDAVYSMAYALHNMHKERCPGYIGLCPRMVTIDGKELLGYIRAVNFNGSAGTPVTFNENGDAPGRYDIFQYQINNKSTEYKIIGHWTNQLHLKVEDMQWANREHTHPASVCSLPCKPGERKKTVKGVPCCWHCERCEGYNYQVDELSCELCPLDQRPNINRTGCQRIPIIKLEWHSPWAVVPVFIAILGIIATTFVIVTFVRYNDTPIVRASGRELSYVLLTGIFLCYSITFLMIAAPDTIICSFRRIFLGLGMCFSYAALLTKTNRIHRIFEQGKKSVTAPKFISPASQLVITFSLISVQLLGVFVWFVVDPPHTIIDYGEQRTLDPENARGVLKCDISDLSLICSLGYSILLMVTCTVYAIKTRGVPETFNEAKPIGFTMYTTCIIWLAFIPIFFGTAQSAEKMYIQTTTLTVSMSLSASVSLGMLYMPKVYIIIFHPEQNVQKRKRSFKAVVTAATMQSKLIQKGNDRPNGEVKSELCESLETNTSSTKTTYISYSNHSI
Compound `CCCC(=O)Nc1nnc(SCC)s1` displayed a z-score of 0.0928. `CCN(CCCNC(=O)CCNC(=O)Cn1cnc2ccccc2c1=O)c1ccccc1`: the z-score was determined as 0.554. Next, `CCOc1cc(/C=N/NC(=O)CNc2cccc(C)c2)ccc1OC(=O)c1ccccc1`: 5.52 (active). Next, `CCn1c(SCC(=O)Nc2ccc(C)cc2)nc2nc3c(cc2c1=O)CCCC3`: 0.307; `O=C(Cc1nc(=O)c2ccccc2s1)Nc1ccccc1`: -0.368; `CCOC(=O)c1c(-c2ccccc2)oc2ccc(O)c(CN3CCCC3)c12`: 1.41. With `Cc1ccc(-n2c(Cc3cccn3C)nnc2SCC(=O)Nc2cc(C)on2)cc1` the figure was -0.345; with `N#CCCn1c(SCC(=O)NCC2CCCO2)nc2ccccc21` (stereo not given), -0.368; with `O=C(NC(=S)Nc1ccccc1N1CCCCC1)c1ccco1`, 5.87 (active). The compound `Cc1cccc(C)c1Nc1c(-c2ccsc2)nc2ncccn12` returned a z-score of -0.464. Consider `CCOc1ccc2nc(N3C(=O)/C(=C/c4ccccc4)NC3=S)sc2c1`, for which the z-score is 3.66 (active). In the case of `CCCN(CCC)C(=S)NC(=O)c1ccc(Cl)cc1Cl`, the z-score was 14.4 (active).

As to `CCOC(=O)C1=C(CSc2nc(-c3ccccc3)ccc2C#N)OC(N)=C(C#N)C1c1cccnc1` (stereo not given), the z-score is -0.107. The compound `C/C(Cn1cnc([N+](=O)[O-])n1)=N\NC(=O)c1ccc(Br)cc1` displayed a z-score of -0.261. `CC1=CC(C)(C)N(C(=O)c2ccccc2)c2ccc(C)cc21` displayed a z-score of -0.576. `Cc1c(C(=S)Nc2ccccc2)cnn1-c1ccccc1` returned a z-score of -0.398. Next, `Cn1c(SCC(=O)NC(C)(C)C)nc(O)cc1=O`: -0.0162.

In turn, `Cc1ccc(C(=O)N2CCN(c3ccc(C(F)(F)F)cn3)CC2)c(C)c1` yielded a z-score of -0.0998.

Compound `Cc1cc2c(C)cc(=O)oc2c2c1NCCC2` showed a z-score of -0.295.

`c1ccc(CSc2nnnn2-c2ccccc2)cc1` registered a z-score of -0.542.

The compound `O=C(NCCCN1CCCCCC1)c1ccc2c(c1)NC(=O)C(N1CCOCC1)S2` (stereo not given) registered a z-score of 0.756. As for `Cc1ccc2cccc(N=Cc3c(C)[nH]n(-c4ccccc4)c3=O)c2n1`, the z-score is 0.282. `C=CCn1c(SCC(=O)NCCC2=CCCCC2)nc2ccc(Cl)cc2c1=O` yielded a z-score of -0.151. With `O=C(NC(=S)Nc1ccc(N2CCOCC2)c(Cl)c1)C(c1ccccc1)c1ccccc1` the figure was 0.604; with `CC(C)c1ccc2occ(-c3nn[nH]n3)c(=O)c2c1`, 3.29 (active).

Compound `CCOC(=O)c1oc2ccc(S(=O)(=O)n3nc(-c4ccc(Cl)cc4)cc3N)cc2c1C` gave a z-score of -0.324. `COc1ccc(CNC(=O)CN(C(=O)c2ccc(CN3CCOCC3)o2)C2CCCC2)cc1`: the z-score was -0.1.

Turning to `Cc1cccc2sc(NC(=O)C3CCCO3)nc12` (stereo not given), the z-score was -0.212. In turn, `Cc1ccc(OCCn2c(=O)sc3ccccc32)cc1` gave a z-score of -0.193.

`CC(=O)N1c2ccccc2Oc2cc3ccccc3cc21` yielded a z-score of -0.261.

As to `O=C(COc1ccccc1)NC(=S)N1CCc2ccccc21`, the z-score was 10.1 (active). Next, `O=C(CCS(=O)(=O)c1cccc2nsnc12)NCc1ccccc1Cl`: 0.429; `O=C(NCc1ccco1)c1sc2ccccc2c1Cl`: -0.649. Compound `COc1ccc(OCC(=O)Nc2ccccc2OC(F)F)cc1` had a z-score of 2.69. With `Cc1nn(CC(=O)OCC(=O)Nc2ccccc2[N+](=O)[O-])c(C)c1[N+](=O)[O-]` the figure was 0.113; with `O=C(O)C1C2C=CC(C2)C1C(=O)NCCc1ccncc1` (stereo not given), 0.718. With `CCCCSc1nc(C)nc2c1c(=O)n(C)c(=O)n2C` the figure was -0.303. With `O=C(NC(=S)N1CCCc2ccccc21)c1ccc(Br)cc1` the figure was 9.56 (active); with `CCC1(C)Cc2c(sc3nc(SC)n(Cc4ccccc4)c(=O)c23)CO1` (stereo not given), -0.216. Take `Cc1nnc(NC(=O)CCC(=O)NCc2cccs2)s1`: the z-score is -0.0957. For `Cn1c(CN2CCN(C(=O)c3ccccc3)CC2)nc2cc([N+](=O)[O-])ccc21`, the z-score stood at 0.0497. Consider `Cc1ccc(C(=O)OCC(=O)Nc2sc3c(c2C#N)CCCC3)cc1NC(=O)c1ccco1`, for which the z-score came to 2.03. With `COc1ccc(/C=N/NC(=S)Nc2ccccc2)cc1COc1ccc(F)cc1F`, the z-score stood at -0.047. Next, `CCCN(CC(=O)Nc1cc(Cl)cc(Cl)c1)CC(=O)Nc1ccc(F)c(F)c1F`: -0.209. Next, `O=C(NCC1CCCO1)C(c1cccs1)N(C(=O)c1ccc(-c2ccccc2)[nH]1)C1CCCC1` (stereo not given): -0.0712; `O=C(CCn1c(=O)sc2ccccc21)Nc1ccon1`: -0.246; `Cc1c(NCc2cc(Cl)ccc2O)c(=O)n(-c2ccccc2)n1C`: -0.0479. As to `CCc1ccc(NC(=O)c2cnc3n(c2=O)CCS3)cc1`, the z-score came out at 2.53. As for `CCOC(=O)c1c(CN(CC)CC)oc2cc(Br)c(O)cc12`, the z-score was -1.27. `CCCn1c(SCC(=O)N2CCCc3ccccc32)nnc1-c1ccccn1` returned a z-score of -0.0622.

With `COC(=O)c1cc(NC(=O)C2CC2)cc(C(=O)OC)c1`, the z-score came out at 0.0071. For the compound `COc1cc(C)c(-c2cc(C(=O)O)c(C)o2)cc1C(C)C`, the z-score was -0.106.

In turn, `CCOc1ccc2c(c1)c(C(C)=O)c(C)n2-c1ccccc1` returned a z-score of -1.1. With `Cc1ccccc1OC(=O)n1c(=S)oc2cc(Cl)ccc21` the figure was 1.42; with `COc1cnc(-c2ccccc2)nc1Oc1cccc(C)c1C`, -0.012.

With `COc1ccc(OC)c(C2C3=C(CCCC3=O)NC3=C2C(=O)CCC3)c1`, the z-score worked out at -0.586. As to `Cc1ccc(NC(=O)c2csnn2)c(C)c1`, the z-score is 0.804. `COc1ccccc1Nc1nc2nonc2nc1N1CCC(C)CC1`: the z-score is -0.00241. With `O=C(CNC(=O)c1ccccc1F)N/N=C/c1cc(Br)ccc1OC(=O)/C=C/c1ccco1` the figure was -0.338. In turn, `CCOc1ccccc1Nc1ncccc1C(=O)N1CCCC1` came in with a z-score of 1.1. Consider `CCCCN1C2=NCCCN2c2ccccc21`, for which the z-score was -0.957. Regarding `CC1CC(C)CN(C(=O)c2cc(-c3ccccn3)nc3ccccc23)C1` (stereo not given), the z-score was -1.27. In turn, `Cc1nc2c(-c3ccc(F)cc3)c(C)nn2c(C)c1CCC(=O)N1CCN(c2ccccc2)CC1` displayed a z-score of -0.81.

Consider `CN1C2C=C3C(C#N)=C(N)C(C#N)(C#N)C(c4ccc(Br)cc4)C3C1CC2` (stereo not given), for which the z-score was 0.361. Next, `Cc1cc(C)n2nc(C(=O)OCC(=O)Nc3ccc4c(c3)OC(F)(F)O4)nc2n1`: -0.0308. In the case of `Cc1ccc(Nc2ccc(S(=O)(=O)N3CCOCC3)cc2[N+](=O)[O-])c(C)c1`, the z-score came out at 1.29. In turn, `CC(=O)c1ccc(NC(=O)CCn2c(=O)oc3ccccc32)cc1` displayed a z-score of -0.318. `CCCCn1c(NC(=S)Nc2ccccc2)nc2ccccc21`: the z-score came to 2.55.

As to `Nn1c(-c2cccc(Br)c2)n[nH]c1=S`, the z-score was -0.267. On to `CCCC(=O)NC(=S)NNC(=O)c1ccc([N+](=O)[O-])cc1`, for which the z-score came out at -0.394. For `O=C(NNC(=S)Nc1ccccc1)c1cccc(Br)c1`, the z-score was 3.98 (active). Turning to `CCN1CCCC1Cn1cnc2c([nH]c3cc(OC)ccc32)c1=O` (stereo not given), the z-score was found to be -0.271. As for `COc1cc(C(=O)Nc2ccc3c(c2)OCCO3)ccc1OC(C)C`, the z-score was 2.41. Regarding `COC(=O)c1ccc(/C=N/N2CCN(Cc3ccc(C)cc3C)CC2)cc1`, the z-score is 2.42. Next, `O=C(O)CC(=O)Nc1cc(Cl)ccc1O`: 0.845. `COc1ccc(C(=O)N(C(C)C)C(C)C)c(OC)c1` yielded a z-score of 0.14. With `Cc1cc(Nc2ccccc2)nc(NCc2ccccc2)n1` the figure was 2.34; with `O=C(NCc1cccnc1)/C(=N\O)c1ccccc1`, 2.02. As for `O=c1c2ccccc2[nH]c(=S)n1CCN1CCN(Cc2ccccc2)CC1`, the z-score is 7.91 (active).

Turning to `O=C(C1CCN(S(=O)(=O)c2cccnc2)CC1)N1CCCCC1`, the z-score is 0.487. In turn, `COc1cccc(-c2csc(N3CCN(C(=S)Nc4cccc(Cl)c4)CC3)n2)c1` had a z-score of 0.143.

In turn, `Cc1[nH]c(=O)[nH]c(=O)c1NC(=O)c1sc2nc3c(C)cccc3cc2c1N` displayed a z-score of -0.256. Next, `Cn1c(C(=O)NCc2ccccn2)cc2c(=O)n(C)c3ccccc3c21`: 0.138. Take `Cc1cc(CC(C)C)n(-c2nc3ccccc3c(=O)n2OCc2ccccc2)n1`: the z-score was 0.802. With `CN1CCC/C1=C/C=C1\SC(=S)NC1=O` the figure was 2.4; with `Cc1cnc(NC(=O)CSc2ccccc2)s1`, -0.175; with `COc1ccc(C/C(C)=N/NC(=S)Nc2ccc(C(C)C)cc2)cc1`, 0.256. With `Nc1ccc(Cl)c(-c2nc3ncccc3o2)c1` the figure was 0.714. As to `Cc1ccc(-n2c([C@@H]3C[C@H]3c3ccccc3)n[nH]c2=S)cc1`, the z-score amounted to 0.209. With `Cc1nnc(NC(=O)CCSc2ccccc2)s1` the figure was 2.67. Next, `CC1CCCCC1NC(=S)NC(=O)c1ccccc1Br` (stereo not given): 0.799; `Cc1ccc(/C=N/n2c(-c3ccco3)n[nH]c2=S)s1`: 0.259. The compound `Cc1cc(=O)oc(C)c1C(=O)N1CCN(C(c2ccccc2)c2ccccc2)CC1` displayed a z-score of 0.596. `Fc1cccc(F)c1CSc1nc2ccccc2[nH]1`: the z-score is -0.786.

Take `CCOC(=O)C1=NN(C(=O)c2ccco2)C2(CC2)C1`: the z-score was -0.239. As to `CCn1c(=O)c(C(=O)NCCCO)c(O)c2ccccc21`, the z-score is 3.51 (active). With `COc1cc(/C=N/NC(=O)C(Cc2c[nH]c3ccccc23)NC(=O)OCc2ccccc2)cc([N+](=O)[O-])c1O` (stereo not given) the figure was -0.505; with `O=C(Nc1cccc(-c2nnc(-c3ccccc3)o2)c1)C1CCCO1` (stereo not given), 3; with `COc1cc2c(C(=O)N3CCN(C)CC3)c(C)n(-c3ccccc3)c2cc1Br`, -0.333. In the case of `Cc1ccc2oc(-c3cccc(NC(=S)NC(=O)/C=C/c4ccco4)c3)nc2c1`, the z-score was -0.494. Next, `CC(C)NC(=O)NC(=O)COc1ccc(Br)cc1Br`: -0.136.

`CCN(/N=C/c1cccs1)c1cc(=O)n(C)c(=O)[nH]1` yielded a z-score of -0.0804. Next, `COc1ccc2c(c1)c(=O)oc1cc(OCC(=O)NC3CCCCC3)ccc12`: 0.0339. In turn, `Cc1ccc(-c2nnc(-c3ccccc3)o2)cc1` gave a z-score of -0.254. In the case of `CN=C1c2c(-c3ccccc3)c3cc(OC)ccc3n2CCN1C`, the z-score was 4.2 (active).

For `CCC(C)Cn1c(S(=O)(=O)O)nc2ccccc21` (stereo not given), the z-score is -0.238. With `CC(Nc1cc(N2CCCC2)ccc1[N+](=O)[O-])c1ccccc1` (stereo not given), the z-score is -0.624. Take `CC(C)=C1C2CCC1C1C(=O)N(NC(=O)COc3ccc(Cl)c(C)c3)C(=O)C21` (stereo not given): the z-score was -0.481. `CN(C)c1ccc(C2N(c3ccc(Cl)cc3)C(=O)C3CCCN32)cc1` (stereo not given): the z-score was -0.129.

Turning to `CCOC(=O)Cc1csc(NC(=O)c2ccc(OC)c(OC)c2)n1`, the z-score turned out to be 0.0105.
